This is an account of results in PubChem BioAssay AID1159506 (National Center for Advancing Translational Sciences (NCATS), 2015).

Over roughly 59,000 sequences, the read-out has its median near -0.00055; the lowest 2% begin near -2. The full list was thinned out, with the lowest values kept by preference.

The experiment in a line: Identification of proteins required for the processing of the EWS-FLI1 nascent transcript.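 Note: robust z of luciferase light less the median z of siRNAs with the same seed.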 The following applies: TC32 Ewing sarcoma NR0B1-luc vs CMV-luc (EWS-FLI1 target promoter against control promoter), 48 h; screened at 20 nM (by protocol). In outline:
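TC32 Ewing sarcoma cells carrying NR0B1-promoter or CMV-promoter luciferase reporters were reverse-transfected with single siRNAs at 20 nM, three per gene genome-wide. Luminescence was read after 48 h and normalized to non-targeting controls.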
On to UAGGUUGCAUCAUAGAGGG against CFL1, for which the seed-corrected z-score was -2.11.

For UAUACUCGAAAUGUGGUUC against KIAA1586, the seed-corrected z-score was -0.337.

The sequence UGAAUGACAUCCACUACCU against OR6K2 showed a seed-corrected z-score of 1.02.

As for UAUAUCUGCAACACGGUGG against SND1, the seed-corrected z-score is 0.153.

Sequence UUCGGUACACUCAUACGGC against ZNF300 yielded a seed-corrected z-score of 0.363.

Sequence AAGACUAUAAAUCAUGUAG against LMBRD1 gave a seed-corrected z-score of -0.385.

UCAAUAUCCAGACCUGGUG against SF3A1: the seed-corrected z-score was -2.88.

As to UUAAAUGUAAGCAGGUUUC against CYTL1, the seed-corrected z-score amounted to 0.276.

Take UCUGGUUCUUGUUGGGUAG against ECEL1: the seed-corrected z-score is -2.81.

In the case of UAUCCCAAUACAAAGUACU against RCE1, the seed-corrected z-score is -1.06.

As to UCAGUAUGAAGAGCAACAG against MCM2, the seed-corrected z-score is -0.317.

Sequence UUCCAUAUUACCGAGGUCC against ALCAM gave a seed-corrected z-score of 0.291.

On to UGUUUUAACUGCUGUAUCC against RP9, for which the seed-corrected z-score stood at 0.734.

Regarding AAUGGUAGUAGCGGAAUCG against SLC12A6, the seed-corrected z-score was -1.16.

Regarding UUGGGUAAAAGACAGUUGA against TKT, the seed-corrected z-score is -0.555.

Regarding AAUAUGUCCAGCCCAGCUG against CLIC1, the seed-corrected z-score was -0.000686.

With UGGUCAAUCUGUUCAAUGG against C16orf70, the seed-corrected z-score is -13.9.

Take UUCUUAUAACCAUUGACUG against SLCO1B3: the seed-corrected z-score is 0.328.

UUGUCUUCCUCCAUUGUCG against TSGA10IP came in with a seed-corrected z-score of -0.628.

UACAGAAUGGUUGUCUUGC against ARF4 showed a seed-corrected z-score of 0.573.

In turn, UCUUCAGCCGCAUCGAUCU against TNNI2 yielded a seed-corrected z-score of 0.556.

As to UCUGGUUCCUCGGCGAAGU against PRSS53, the seed-corrected z-score is -2.84.

Sequence UUCGAUUCAUGAAAUCUCC against GTF3C1 came in with a seed-corrected z-score of 0.399.

As to UGAAGUUCAGCUACUAGCC against DIMT1, the seed-corrected z-score is -0.104.

With AAAGUAGCAUCGUCUGUCU against GSC, the seed-corrected z-score was 0.704.

UGCUGGAUCAGGGAGAUAG against TRPM2 came in with a seed-corrected z-score of -2.19.

For the sequence UUGGGUGCGAUCUGCAGAC against LINC00304, the seed-corrected z-score worked out at -0.536.

Regarding UCUGGAUCAAAGGGUGUUG against TMEM134, the seed-corrected z-score was -4.42.

UUUUGUUCGUCUCCGUUCC against AK4: the seed-corrected z-score is 0.42.

On to UAGAAUAAAAUACCGAAUG against SNRPD1, for which the seed-corrected z-score is -1.88.

With AAACUUUGGAUGUUUUUGG against PPBP, the seed-corrected z-score is 0.549.

For the sequence UGGUUGUUCAACGCUGUAG against MEA1, the seed-corrected z-score is -0.557.

For the sequence UCCUGGUUCACCAAUUUCU against COL9A1, the seed-corrected z-score is -0.362.

Sequence UAACUGAAUGGCAUCCCGG against C6orf226 registered a seed-corrected z-score of 0.21.

UACGUAGUCGUCAUCAUCU against FAM83G returned a seed-corrected z-score of -0.453.

Turning to UCCUUUAGAACUCUCGAUC against WIPF3, the seed-corrected z-score turned out to be 0.233.

Turning to UCCAGUUUUCGGAUCUUCC against MRPL40, the seed-corrected z-score was -2.5.

UGAUCUACCUGCUUGUGCC against USP17L9P showed a seed-corrected z-score of -0.147.

For the sequence UACACUAGCAGUGACCAUG against MBOAT1, the seed-corrected z-score was determined as 0.0459.

In turn, AAUACAAUAGCAUAUACUC against RBBP9 returned a seed-corrected z-score of 0.306.

As for UGUAUACAAAGAGACAAUC against TAS2R5, the seed-corrected z-score is 0.728.

Sequence UUAUUGACACGAAUACAUC against BTG3 displayed a seed-corrected z-score of 0.565.

UAUGCGGACCAAGUUGUCU against TMEM72 registered a seed-corrected z-score of 0.195.

Turning to UUCUACUCUAGCAAUUUCC against NDC80, the seed-corrected z-score was -2.12.

Regarding UGUUUAUUAGAAGUGACUC against FOLR2, the seed-corrected z-score was -0.238.

AAUACAAUGAGGAUGUUGC against MCHR2 displayed a seed-corrected z-score of -0.242.

In turn, UUAGAUUGCACAAUCCUGU against DMRTC1 displayed a seed-corrected z-score of 0.235.

In turn, AUGUGGACAACCUUCUUUG against RPS10P9 showed a seed-corrected z-score of -1.14.

UUCCUAGAAACCCAGACUG against SPATA31E1 returned a seed-corrected z-score of -3.97.

As for AAUCUAUAACUCUUUGACC against MKKS, the seed-corrected z-score is -0.508.

Sequence UUAAGAUUGACCUUUCUCC against KIAA1755 yielded a seed-corrected z-score of -0.0251.

Turning to ACCUCUGCAUCUCUUGUUC against TCF23, the seed-corrected z-score was -2.43.

Consider UCUGCGUACUCAUCCAUCC against GALNT10, for which the seed-corrected z-score is 0.408.

For UAUGACAUCGGAGACCUUC against MEN1, the seed-corrected z-score came to 0.259.

The sequence UUUGGGUAGAGGCCGAAUG against DNAJC13 returned a seed-corrected z-score of -2.18.

UUCUGUUCAAAUCCAUUGG against BUD13 showed a seed-corrected z-score of -0.753.

The sequence UACUUUCGCCUCCUCAUCC against CCDC89 yielded a seed-corrected z-score of 1.17.

With UACAUGCUCCGCACAGUCC against NOTCH1, the seed-corrected z-score turned out to be -0.17.

Regarding AGAAGCAUCAUGGAGGUAG against COX14, the seed-corrected z-score was -1.26.

On to UUCCGGUAGAAGAUGAGCC against SHMT2, for which the seed-corrected z-score amounted to 0.314.

Sequence UUGGGUUCGAUAUCUGCUU against CALML4 showed a seed-corrected z-score of 0.413.

The sequence AUAAGACUGACCUUGGUUG against TFCP2L1 displayed a seed-corrected z-score of -2.59.

Turning to UCAGCGAACAUGUCCAGGG against CD2BP2, the seed-corrected z-score is 0.587.

UGAGGAACCAGUUCCAAGG against TMEM60 displayed a seed-corrected z-score of -0.737.

In turn, UUGCAGAUCUUUUCGCACC against S100A9 returned a seed-corrected z-score of -0.59.

The sequence AAUGGUGUCAGUUCCUCUG against ETFA came in with a seed-corrected z-score of 0.854.
